# Test results from PubChem BioAssay AID1345085 (National Center for Advancing Translational Sciences (NCATS), 2018).
# Records with an inconclusive call do not appear. Calls of active or inactive are those of the source. Calls come from the whole dose curve; as a rule, active = well fitted cell-killing curve with a large enough effect; inconclusive = small, poorly fitted or top-dose-only effect, or effect the other way; inactive = no such curve, though single readings can be large or run the other way.
# Tested on: Jar
# Experiment: Confirmatory qHTS for gynecologic anti-cancer compounds from libraries of approved drugs and bioactive compounds; note: nearly all actives have a fitted effect of over 55% in size
# Settings: gynecologic cancer cell panel viability, ATPlite luminescence, 48 h; series mostly up to 57.6 µM; activity change, negative = viability loss: at the top concentration
# Summary of the method: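 ATPlite luminescence read-out of cell viability; IC50 from 11-point 1:3 titrations, 57.5 uM to 0.977 nM, 48 h compound exposure at 37 C, 5% CO2. Cells seeded at 1,000/well 16 h before dosing.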
# % is set by controls: 0 for no effect and ±100 for the full control effect; potency is the fitted concentration of half-maximal effect.
Structure (SMILES),Potency,"activity change, negative = viability loss"
Cc1sc2c(c1C)C(c1ccc(Cl)cc1)=NC(CC(=O)OC(C)(C)C)c1nnc(C)n1-2 (configuration not stated),5440 nM (active),–
O=C(O)Cc1ccccc1,–,11.9% (inactive)
CCNC(=O)C[C@@H]1N=C(c2ccc(Cl)cc2)c2cc(OC)ccc2-n2c(C)nnc21,–,-8.57% (inactive)
C[C@H]1CCC/C=C/C2C[C@H](O)C[C@H]2[C@H](O)/C=C/C(=O)O1 (some centres not stated),432 nM (active),–
CCC(=O)O[C@H]1CC[C@H]2[C@@H]3CCC4=CC(=O)CC[C@]4(C)[C@H]3CC[C@]12C,–,-25.3% (inactive)
C[C@]12CC[C@H]3[C@@H](CCC4=CC(=O)CC[C@@H]43)[C@@H]1CC[C@@H]2OC(=O)CCc1ccccc1,–,-13.7% (inactive)
C=C(C)[C@H]1Cc2c(ccc3c2O[C@@H]2COc4cc(OC)c(OC)cc4[C@@H]2C3=O)O1,34.3 nM (active),–
